Reference: PubChem BioAssay (NCATS)
Results filed as inconclusive are left out. The source made the active and inactive calls. Calls follow the shape of the dose curve; as a rule, active = well fitted cell-killing curve with a large enough effect; inconclusive = small, poorly fitted or top-dose-only effect, or effect the other way; inactive = no such curve, though single readings can be large or run the other way.

Assay: qHTS of pediatric cancer cell lines to identify multiple opportunities for drug repurposing: Confirmatory screen for MG 63 (6-TG R) cells (AID 1347119); also: nearly all actives have a fitted effect of over 55% in size
Conditions: MG-63 (6-TG resistant) osteosarcoma viability; series mostly up to 45.9 µM; activity change, negative = cytotoxicity: at the top concentration
Description: Drug repurposing or repositioning has been offered as a strategy for drug development in oncology programs. This approach has special potential for childhood cancers and other rare or orphan diseases, where the expected return on new drug development has been a disincentive to pharmaceuticals.
In this project we exploit the poly-pharmacology of drugs to discover new indications via phenotypic screening of a panel of 19 well-characterized cell lines derived from solid tumors seen in children and adolescents. The goal is to identify approved drugs with previously unrecognized anticancer properties that has the potential to reveal new mechanisms and biological processes involved in carcinogenesis or drug resistance. We employed a titration-based paradigm (quantitative high-throughput screening or qHTS), where all compounds were tested at multiple concentrations for their effect on cell viability. Concentration-response curves (CRCs) were derived directly from the primary screen, and both potency and efficacy values were used to identify compounds with robust bioactivity profiles. We screened the NIH Chemical Genomics Center (NCGC) Pharmaceutical Collection (NPC) and Mechanism Interrogation Plate (MIPE) small molecule collections of approved and investigational compounds against these cell lines; and measured metabolically active cells after 48 hours of compound treatment as a proxy for cell viability.
Assay Submitter: Nathalia J. Martinez, National Center for Advancing Translational Sciences, National Institutes of Health, Rockville, MD, USA; email: natalia.martinez@nih.gov
[1] Shen, M et al. Quantitative high-throughput phenotypic screening of pediatric cancer cell lines identifies multiple opportunities for drug repurposing. Oncotarget 2017 Dec 19;9(4):4758-4772. PMID 29435139.
The cells were obtained from University of North Carolina (UNC), Pediatric Preclinical Testing Program (PPT), and Coriell Institute (CI).
qHTS cell viability assay:
Cells were assayed in growth media at a density of 500-1,000 cells/well. Five microliters of cells were dispensed into 1,536-well, white, solid-bottom, TC-treated plates (Greiner Bio One) using a multidrop dispenser and incubated at 37 degrees C, 5% CO2, under a humidified atmosphere for 5 hours. Twenty-three nanoliters of compounds and controls (neutral control DMSO or positive control bortezomib at final concentration of 2.3 µM) were subsequently transferred by Kalypsys pintool. For primary screens, the MIPE collection was tested at 11-point dilutions (final concentrations range from 0.78 nM to 46 µM) and the NPC collection at 8-point dilutions (final concentrations range from 0.59 nM to 46 µM). Compounds tested in follow-up screens were assayed at 11-point dilutions. Cells were incubated for 48 hours, followed by addition of 3 µL of CellTiter-Glo (Promega). After a 15 min incubation at room temperature, samples were analyzed for luminescence intensity using a ViewLux High-throughput CCD imager equipped with clear filters.
Potency is read from the fitted curve at half-maximal effect.

Compound | Potency | activity change, negative = cytotoxicity
CC(C)(O)c1cc2nc(-c3cnc(N)nc3)nc(N3CCOCC3)c2s1 | 0.369 µM (active) | 
CC[C@@H]1C(=O)N(C)c2cnc(Nc3ccc(C(=O)NC4CCN(C)CC4)cc3OC)nc2N1C1CCCC1 | 0.0928 µM (active) | 
Cc1c(NC(=O)OC[C@@H]2COCCN2)cn2ncnc(Nc3ccc4c(cnn4Cc4cccc(F)c4)c3)c12 |  | 1.48% (inactive)
Cc1nc(N)ncc1-c1nc(N2CCOCC2)c2sc(C(C)(C)O)cc2n1 | 0.465 µM (active) | 
Cc1cnc(-c2cnc(NCCNc3ccc(C#N)cn3)nc2-c2ccc(Cl)cc2Cl)[nH]1 | 0.737 µM (active) | 
Cn1c(=O)n(-c2ccc(C(C)(C)C#N)cc2)c2c3cc(-c4cnc5ccccc5c4)ccc3ncc21 | 0.369 µM (active) | 
COC(=O)[C@]12CCC(C)(C)C[C@@H]1[C@@H]1C(=O)C=C3[C@@]4(C)C=C(C#N)C(=O)C(C)(C)[C@@H]4CC[C@@]3(C)[C@]1(C)CC2 | 4.65 µM (active) | 
Cc1ccc(C(=O)Nc2ccc(CN3CCN(C)CC3)c(C(F)(F)F)c2)cc1C#Cc1cnc2cccnn12 |  | -84.8% (inactive)
Cc1c(C)n(Cc2ccc(-c3ccccc3C(=O)O)cc2)c2ccc(C(=O)N[C@@H](C)c3ccc([N+](=O)[O-])cc3)cc12 |  | -14.5% (inactive)
CCNC(=O)Nc1ccc2ncc(Nc3ccc(C)cc3)nc2n1 |  | 0.433% (inactive)
Cc1[nH]nc2ccc(-c3cncc(OC[C@@H](N)Cc4ccccc4)c3)cc12 | 3.69 µM (active) | 
CN(C)CC(C)(C)CNc1nn2c(-c3ccccc3)nnc2cc1C1CCC1 |  | -14.4% (inactive)
COc1cc2c(Oc3ccc(NC(=O)C4(C(=O)Nc5ccc(F)cc5)CC4)cc3F)ccnc2cc1OCCCN1CCOCC1 | 7.37 µM (active) | 
CC[C@@H]1C(=O)N(C)c2cnc(Nc3ccc(C(=O)NC4CCC(N5CCN(CC6CC6)CC5)CC4)cc3OC)nc2N1C(C)C (stereo not given in full) |  | -14.9% (inactive)
CNC(=O)CN1CCC(Oc2cc3c(Nc4cccc(Cl)c4F)ncnc3cc2OC)CC1 |  | -24.8% (inactive)
CNC(=O)c1ccccc1Nc1nc(Nc2ccc(N3CCOCC3)cc2OC)ncc1Cl | 0.261 µM (active) | 
Nc1ccn([C@@H]2O[C@H](CO)[C@H](O)C2(F)F)c(=O)n1 | 2.33 µM (active) | 
COc1cc2c(Oc3ccc(-c4cnc(Nc5ccc(F)cc5)n(C)c4=O)cc3F)ccnc2cc1OCCCN1CCOCC1 | 2.93 µM (active) | 
Cc1ccc2nc(NC(=O)CSc3nc4c(c(=O)n3-c3ccccc3)SCC4)sc2c1 | 5.22 µM (active) | 
Cc1cc(Nc2ncnc3ccc(-c4ccc(CNCCS(C)(=O)=O)o4)cc23)ccc1Oc1ccn2ncnc2c1 |  | -22% (inactive)

Compound | Potency | activity change, negative = cytotoxicity
O=C(Nc1cc(C(F)(F)F)cc(C(F)(F)F)c1)c1cc(Cl)ccc1O | 0.928 µM (active) | 
Cc1cc(N2CCOCC2)cc2[nH]c(-c3c(NC[C@@H](O)c4cccc(Cl)c4)cc[nH]c3=O)nc12 | 0.329 µM (active) | 
Cc1c(Cn2c(C)nc3c(C(=O)O)cc(N4CCOCC4)cc32)cccc1C(F)(F)F |  | -3.09% (inactive)
C=CC(=O)Nc1cc2c(Nc3ccc(F)c(Cl)c3)ncnc2cc1C#CC(C)(C)N1CCN(C)CC1 | 4.27 µM (active) | 
CN1CCN(Cc2ccc(NC(=O)Nc3ccc(Oc4cc(NC(=O)C5CC5)ncn4)cc3)cc2C(F)(F)F)CC1 | 2.61 µM (active) | 
COc1ccc(-n2nc(C(N)=O)c3c2C(=O)N(c2ccc(N4CCCCC4=O)cc2)CC3)cc1 |  | -16.9% (inactive)
CCn1nnc2c(N3CCOCC3)nc(-c3ccc(NC(=O)Nc4ccc(C(=O)N5CCN(C)CC5)cc4)cc3)nc21 | 0.293 µM (active) | 
COc1ccc(-c2cc3c(C)nc(N)nc3n(C3CCC(OCCO)CC3)c2=O)cn1 (stereo not given) |  | -19.7% (inactive)
CNC(=O)c1ccc(N2C(=S)N(c3cnc(C#N)c(C(F)(F)F)c3)C(=O)C23CCC3)cc1F |  | -14.8% (inactive)
O=C(C=Cc1cccnc1)NCCCCC1CCN(C(=O)c2ccccc2)CC1 |  | -1.53% (inactive)
Cc1c(CN2CCN(S(C)(=O)=O)CC2)sc2c(N3CCOCC3)nc(-c3cnc(N)nc3)nc12 | 0.329 µM (active) | 
O=C(C=Cc1cccc(S(=O)(=O)Nc2ccccc2)c1)NO | 2.69 µM (active) | 
C=CC(=O)Nc1cccc(Oc2nc(Nc3ccc(N4CCN(C)CC4)cc3)ncc2Cl)c1 | 2.93 µM (active) | 
COc1cccc2nc(-c3cccs3)nc(NN3C(=O)C=C(C)C3=O)c12 | 2.93 µM (active) | 
O=C(Nc1ncc(-c2cc(C(F)F)nn2-c2c(Cl)cccc2Cl)s1)C1CC1 | 0.329 µM (active) | 
Cc1cc(C(=O)N2CCN(c3cccc(Cl)c3)CC2)n(-c2ccccc2)n1 | 1.65 µM (active) | 
COc1cccc(Nc2c(C(N)=O)cnc3c(C)cc(S(=O)(=O)c4cccc(C(=O)N(C)C)c4)cc23)c1 |  | -15.7% [at 29.6 µM] (inactive)
CC(C)(C)c1cc(C(C)(C)C)c(NC(=O)c2c[nH]c3ccccc3c2=O)cc1O | 20.8 µM (active) | 
CCN1CCN(Cc2ccc(-c3cc4c(N[C@H](C)c5ccccc5)ncnc4[nH]3)cc2)CC1 | 13.5 µM (active) | 
CC(NCc1ccc2c(c1)nc(NC(=O)c1ccc(-c3cn[nH]c3)s1)n2CC(C)(C)O)C(C)(C)C (stereo not given) | 1.31 µM (active) | 
